Only some compounds are listed: those with a hit (about 27% of all), similar ones and a draw of the others.
CYP2C19 inhib – human CYP2C19 inhibition; 96,000 compounds, 21% hits; inhibition, % at 5 µM; P33261; CYP2C19 Supersomes, luciferin-H EGE luminescence, 30 min;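 active means CYP2C19 inhibition above a set limit at 5 µM in the primary screen, cut at about 50% in these data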;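 further: plate controls were negative control wells for no effect and 2.5 mM tranylcypromine positive control for full effect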
Cav32 inh – inhibitors of human Cav3.2 T-type calcium channel; O95180; Cav3.2-expressing cells, Fluo-4 calcium fluorescence FDSS; stronger effect = lower value; B-score at 10 µM; 100,000 compounds, 4% hits; AID 449739;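 active means single-dose well whose peak fluorescence ratio is a statistical outlier from its plate by either plate-standardised score or position-corrected B-score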
CYP2C19 act – cytochrome P450 2C19 (human) activation | recombinant CYP2C19, luciferin-H EGE luminescence; stronger effect = higher value; 0 = fully inhibited enzyme, 1 = untreated enzyme | activation factor at 5 µM | 96,000 tested, under 10 active | AID 1025;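 active means activation factor of at least 2 at 5 µM in the primary screen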;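 further: 0 = wells with 2.5 mM tranylcypromine and 1 = vehicle-only wells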
CYP2C9 inh – human CYP2C9 inhibition | CYP2C9 Supersomes, luciferin-H conversion, luminescence | inhibition, % at 5 µM | 96,000 compounds, 20% hits | AID 777;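 active means blocking of liver enzyme CYP2C9 beyond about 50% at 5 µM, limit read from the data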
PTK2B oligo ant – Pyk2 (human) oligomerization antagonism. z-score (the deposit names both 25 µM and 10 µM). Q14289. Q293 cells, Pyk2 FERM NanoBiT luminescence; stronger effect = lower value. AID 1347419. 99,000 compounds, 0.83% hits;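 active means Z-score of -3 or lower, scaled per plate to the spread of control and sample wells; inactive means z-score above -3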;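 further: negative z-score means lost luminescence so less FERM oligomerization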
CYP2C9 act – increases human cytochrome P450 2C9 activity; activation factor at 5 µM; P11712; recombinant CYP2C9, luciferin-H conversion, luminescence; stronger effect = higher value; factor 1 = untreated enzyme, 0 = blocked; AID 1024; 96,000 compounds, 1.4% hits;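 active means activation factor of 2 or more for CYP2C9 at a 5 µM dose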;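 further: 0 = sulfaphenazole-blocked wells and 1 = vehicle-only wells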
An asterisk follows results filed as active; / = no result shown.

SMILES	CYP2C19 inhib	Cav32 inh	CYP2C19 act	CYP2C9 inh	PTK2B oligo ant	CYP2C9 act
COc1ccc(CC(=O)NC2CC(C)(C)NC(C)(C)C2)cc1	/	0.082	/	/	1	/
COCCNC(=O)c1cc(-c2ccccc2)nn1CC1CC(c2cccnc2)=NO1 (stereo unspecified)	/	-0.0053	/	/	/	/
Clc1ccc(-c2noc(CSc3nnc(-c4ccncc4)n3-c3ccccc3)n2)cc1	66*	-4.9*	0.3	72*	-2.6	0.3
O=C1CSC(c2cn(-c3ccccc3)nc2-c2cc3ccccc3oc2=O)N1Cc1ccco1 (stereo unspecified)	55*	/	0.4	76*	-1.8	0.2
O=C(c1cc(S(=O)(=O)N2CCOCC2)ccc1F)N1CCN(Cc2ccccc2)CC1	75*	1.2	0.3	9	0.04	0.9
COC(=O)c1ccc(NC(=O)CCN2CCN(Cc3ccccc3)CC2)cc1	/	-0.076	/	/	0.6	/
O=[N+]([O-])c1ccc(Cl)cc1Sc1cccc2cccnc12	/	-0.77	/	/	-0.61	/
COc1ccccc1C(=O)N1CCCC(c2nc(-c3cc(OC)c(OC)c(OC)c3)no2)C1 (stereo unspecified)	59*	1.4	0.4	45	1.5	0.6
COc1ccc(NC(=O)c2ccc(C)cc2Cl)c([N+](=O)[O-])c1	35	0.55	0.7	-259	-0.82	3.6*
Cc1cc(OCCCn2ccnc2)ccc1C(C)C	/	/	/	/	0.28	/
C/C(=N\N=C\c1ccccc1)c1nnn(-c2nonc2N)c1C	25	-0.025	0.7	39	0.37	0.6
CCOC(=O)c1cccc(NC(=O)CSc2nnc(C)n2Cc2ccccc2)c1	87*	-0.37	0.1	91*	-1.5	0.1
CCOC(=O)C1=C(C)Nc2nc3ccccc3n2C1c1ccncc1 (stereo unspecified)	54*	2.6	0.5	54*	-1.6	0.5
Cn1c(-c2sccc2OCc2ccccc2)n[nH]c1=S	28	-0.25	0.7	23	0.39	0.8
COC(=O)Cn1c(SCc2ccccc2)nc2ccccc21	58*	-0.88	0.4	23	-0.41	0.8
CC(C)(C)C(=O)c1cn(CC(=O)NCc2ccc3c(c2)OCO3)c2ccccc12	53*	-4	0.5	50*	-1	0.5
Cc1cc2c(c(=O)n1C1CC1)C(c1cccc(Cl)c1)C(C#N)=C(N)O2 (stereo unspecified)	6	1.3	0.9	12	-0.61	0.9
CN(C)S(=O)(=O)N1CCN(c2ccccc2Cl)CC1	92*	0.02	0.1	81*	0.23	0.2
CC(C)C(=O)Nc1ccc(C(=O)c2ccccc2)cc1	/	0.96	/	/	0.07	/
Cc1cc(C)nc(Sc2nc(Cl)nc(N(c3ccccc3)c3ccccc3)n2)n1	67*	3.5	0.3	52*	0.05	0.5
Cc1nnc(SCc2c(Cl)cccc2Cl)s1	59*	-0.39	0.4	6	-0.06	0.9
Nc1c(C(=O)c2ccccc2)oc2ccccc12	85*	-0.0043	0.1	34	0.27	0.7
CN(C)S(=O)(=O)N(CC(=O)Nc1ccc2ccccc2c1)c1ccccc1	/	-9.5*	/	/	-0.19	/
CCOC(=O)c1[nH]c2ccc(OC)cc2c1NC(=O)c1ccc2c(c1)OCO2	62*	-3.1	0.4	35	-0.89	0.7
COC(=O)C(NC(C)=O)(Nc1nc2ccc(S(C)(=O)=O)cc2s1)C(F)(F)F (stereo unspecified)	2	1.1	1	64*	0.49	0.4
SMILES	CYP2C19 inhib	Cav32 inh	CYP2C19 act	CYP2C9 inh	PTK2B oligo ant	CYP2C9 act
O=C(N/N=C/c1cccnc1)C(O)(c1ccccc1)c1ccccc1	39	0.46	0.6	41	-0.64	0.6
COc1ccc(F)cc1S(=O)(=O)N1CCC(C(N)=O)CC1	11	0.26	0.9	-143	0.01	2.4*
Cc1cc(NC(=O)CCC(=O)N(Cc2ccco2)C(C(=O)NC2CCCCC2)c2ccccc2)no1 (stereo unspecified)	/	-4.4*	/	/	-0.12	/
CC(=O)C1C(c2ccc(F)c(F)c2)NC(=O)NC1(O)C(F)(F)F (stereo unspecified)	/	-2	/	/	-0.76	/
O=C1CCCCCCC1Sc1ccccc1[N+](=O)[O-] (stereo unspecified)	50*	-0.64	0.5	-16	0.65	1.2
Nc1cccnc1Sc1ccc(Cl)cc1	/	0.6	/	/	0.18	/
O=C1CCc2cc(S(=O)(=O)NCCC(=O)N3CCN(c4cccc(Cl)c4)CC3)ccc2N1	/	1.7	/	/	1.4	/
CC1CCN(c2c([N+](=O)[O-])nn(-c3ccc4c(c3)OCCO4)[n+]2[O-])CC1	19	-1.5	0.8	39	-1	0.6
O=C(COc1ccc(S(=O)(=O)N2CCCC2)cc1Cl)NCc1ccc2c(c1)OCO2	16	-0.24	0.8	46	1.5	0.5
Cc1ccc(C)c(N2CCN(C(=O)c3ccc(NS(=O)(=O)c4c(C)noc4C)cc3)CC2)c1	7	-8.3*	0.9	97*	-0.39	0
CC(NC(=O)C12CC3CC(C1)CC(n1cncn1)(C3)C2)C12CC3CC(CC(C3)C1)C2 (stereo unspecified)	68*	-1.4	0.3	72*	-2.3	0.3
CCn1c(SCC(=O)c2[nH]c(C)c(C(C)=O)c2C)nnc1-c1cccs1	64*	0.88	0.4	29	-0.43	0.7
COc1ccc(NC(=O)CSc2nc3c(c(=O)n2-c2ccc(C)cc2)SCC3)c(OC)c1	/	/	/	/	-1.1	/
CCOc1c2c(nc3ccc(Cl)cc13)CCC2	2	-2.9	1	11	0.04	0.9
COc1ccc(C2C(=O)N(C3CCCCC3)CC(=O)N2Cc2ccco2)cc1 (stereo unspecified)	20	2.3	0.8	14	0.32	0.9
CCOC(=O)c1ccc2c(c1)nc(SCC(=O)N1CCCCC1)n2CC	78*	0.14	0.2	88*	0.03	0.1
CC(C(=O)Nc1cccc([N+](=O)[O-])c1)n1nnc2ccccc21 (stereo unspecified)	53*	0.075	0.5	79*	-0.13	0.2
COc1ccc(NC(=O)[C@@H]2[C@@H]3C(=O)N(C4CCCCC4)C(=O)[C@@H]3C3c4ccccc4C=CN32)cc1 (stereo partly specified)	46	/	0.5	57*	-0.33	0.4
Brc1cccc(-c2nnc(SCc3ccon3)n2-c2ccccc2)c1	50*	-4.6*	0.5	44	/	0.6
C=CCN(C(=O)CSc1nc2[nH]ncc2c(=O)n1-c1ccccc1OC)c1ccccc1	/	/	/	/	-1.2	/
O=C(NC1CCCCC1)C(c1cccs1)N(Cc1cccs1)C(=O)c1ccco1 (stereo unspecified)	55*	-4.1*	0.4	53*	-2.9	0.5
C=C1CCN([C@H](C(=O)NCc2ccc(Cl)c(Cl)c2)C(C)C)S(=O)(=O)c2ccccc21	/	-0.87	/	/	/	/
C=CCNC(=S)N/N=C/c1ccc(-c2cc(Cl)ccc2Cl)o1	9	0.85	0.9	-69	-3.4*	1.7

Screens as filed in PubChem.
